Structures are written as SMILES. Values joined by “and” are separate entries in the source; they are usually repeats but may differ in a detail not shown here. Identical values can stand only once. Records with an inconclusive call do not appear. More than one record can exist for a structure, and the calls need not agree. Active and inactive are the calls of the source. Unless noted, calls come from the whole dose curve; as a rule, active = well fitted curve in the direction sought with a large enough effect in the repeat runs; inconclusive = weak or mixed curves; inactive = no such curve, though single readings can be large; an effect the other way counts as inactive or inconclusive.

Here are results for seven compounds from PubChem BioAssay (Tox21).

A short description of assay [1]: qHTS assay to test for compound auto fluorescence at 535 nm (green) in HEK293 cells (AID 720680). In general terms: Quantitative high-throughput screening tests each substance at several concentrations.
A short description of assay [2]: qHTS assay to test for compound auto fluorescence at 460 nm (blue) in HEK293 cell free culture (AID 720681). In short, it runs like this:
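Compounds were added to cell-free DMEM with 10% FBS and fluorescence read directly. The blue channel used 405 nm excitation and 460 nm emission, with triamterene as the reference fluorophore.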

Assay [3] in a line: qHTS assay to test for compound auto fluorescence at 535 nm (green) in HEK293 cell free culture (AID 720682). In short, it runs like this: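 Steps: dispense DMEM/10% FBS into empty wells; pin in compound or DMSO; measure fluorescence at 485/535 nm. Values are fluorescein equivalents.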
Assay [4] in a line: qHTS assay to test for compound auto fluorescence at 590 nm (red) in HEK293 cell free culture (AID 720683). In short, it runs like this: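 Cell-free wells of DMEM with 10% FBS received compound, and intrinsic fluorescence was read at excitation/emission 540/590 nm. Values expressed as equivalence to Rose Bengal sodium.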
The nature of assay [5]: qHTS assay to test for compound auto fluorescence at 590 nm (red) in HepG2 cell free culture (AID 720684). In short, it runs like this: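 Compound was pinned into wells holding MEM with 10% FBS and no cells, and red fluorescence was read at Ex/Em 540/590 nm. Signal is expressed as auto fluorescence equivalency relative to Rose Bengal sodium.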
Assay [6] in a line: qHTS assay to test for compound auto fluorescence at 460 nm (blue) in HepG2 cell free culture (AID 720685). The procedure, abridged: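 Compound (23 nL) or DMSO pinned into cell-free MEM with 10% FBS; blue fluorescence read at 405/460 nm excitation/emission, expressed as auto-fluorescence equivalency to triamterene.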
A short description of assay [7]: qHTS assay to test for compound auto fluorescence at 535 nm (green) in HepG2 cell free culture (AID 720686).
The nature of assay [8]: qHTS assay to test for compound auto fluorescence at 460 nm (blue) in HepG2 cells (AID 720687). The procedure, abridged:
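HepG2 cells in MEM with 10% FBS, attached overnight at 37 C, were exposed to compound or DMSO for 1 hr at 37 C, 5% CO2. Blue fluorescence was read at 405/460 nm, with triamterene as reference fluorophore.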

Assay [9] is described as follows: qHTS assay to identify small molecule antagonists of the glucocorticoid receptor (GR) signaling pathway - cell viability counter screen (AID 720693). Note: nearly all actives have a fitted effect of over 55% in size. Note: potency is the fitted concentration of half-maximal effect.
The nature of assay [10]: qHTS assay for identifying genotoxic compounds that show differential cytotoxicity against isogenic chicken DT40 cell lines with known DNA damage response pathways - wild type cell line (AID 743012). Note: nearly all actives have a fitted effect of over 60% in size. Note: potency is the fitted concentration of half-maximal effect. The procedure, abridged:
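Wild-type DT40 cells (300/well) exposed to compounds for 40 hours at 37 C/5% CO2. Viability read by CellTiter-Glo luminescence after 30 min at room temperature.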

Assay [11] in a line: qHTS assay for identifying genotoxic compounds that show differential cytotoxicity against isogenic chicken DT40 cell lines with known DNA damage response pathways - Rev3 mutant cell line (AID 743014). Note: nearly all actives have a fitted effect of over 55% in size. Note: potency is the fitted concentration of half-maximal effect.
Assay [12] can be described thus: qHTS assay for identifying genotoxic compounds that show differential cytotoxicity against isogenic chicken DT40 cell lines with known DNA damage response pathways - Rad54/Ku70 mutant cell line (AID 743015). Note: nearly all actives have a fitted effect of over 60% in size. Note: potency is the fitted concentration of half-maximal effect.
Assay [13] in a line: qHTS assay to identify small molecule antagonists of the androgen receptor (AR) signaling pathway - cell viability counter screen (AID 743033; note: nearly all actives have a fitted effect of over 45% in size; note: potency is the fitted concentration of half-maximal effect).
The nature of assay [14]: qHTS assay to identify small molecule antagonists of the androgen receptor (AR) signaling pathway using the MDA cell line - cell viability counter screen (AID 743041; note: nearly all actives have a fitted effect of over 45% in size; note: potency is the fitted concentration of half-maximal effect). In short, it runs like this: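 MDA-kb2 AR-luc cells (MMTV-luciferase, AR/GR responsive) treated with compounds plus R1881 agonist for 16 h at 37C. CellTiter-Fluor added at 15.5 h; fluorescence read after 30 min in the same wells.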

The target in assay [15] is Androgen receptor (Homo sapiens) (UniProt P10275). In words: qHTS assay to identify small molecule antagonists of the androgen receptor (AR) signaling pathway using the MDA cell line (AID 743042; note: nearly all actives have a fitted effect of over 55% in size; note: potency is the fitted concentration of half-maximal effect). The procedure, abridged: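 MDA-kb2 breast carcinoma cells carrying MMTV-luciferase (AR/GR responsive) were co-treated with compounds and the agonist R1881 for 16 h at 37C. Inhibition read as ONE-Glo luminescence; CellTiter-Fluor fluorescence measured in parallel for cytotoxicity.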
Sequence of Androgen receptor (Homo sapiens) (P10275 whole entry, looked up): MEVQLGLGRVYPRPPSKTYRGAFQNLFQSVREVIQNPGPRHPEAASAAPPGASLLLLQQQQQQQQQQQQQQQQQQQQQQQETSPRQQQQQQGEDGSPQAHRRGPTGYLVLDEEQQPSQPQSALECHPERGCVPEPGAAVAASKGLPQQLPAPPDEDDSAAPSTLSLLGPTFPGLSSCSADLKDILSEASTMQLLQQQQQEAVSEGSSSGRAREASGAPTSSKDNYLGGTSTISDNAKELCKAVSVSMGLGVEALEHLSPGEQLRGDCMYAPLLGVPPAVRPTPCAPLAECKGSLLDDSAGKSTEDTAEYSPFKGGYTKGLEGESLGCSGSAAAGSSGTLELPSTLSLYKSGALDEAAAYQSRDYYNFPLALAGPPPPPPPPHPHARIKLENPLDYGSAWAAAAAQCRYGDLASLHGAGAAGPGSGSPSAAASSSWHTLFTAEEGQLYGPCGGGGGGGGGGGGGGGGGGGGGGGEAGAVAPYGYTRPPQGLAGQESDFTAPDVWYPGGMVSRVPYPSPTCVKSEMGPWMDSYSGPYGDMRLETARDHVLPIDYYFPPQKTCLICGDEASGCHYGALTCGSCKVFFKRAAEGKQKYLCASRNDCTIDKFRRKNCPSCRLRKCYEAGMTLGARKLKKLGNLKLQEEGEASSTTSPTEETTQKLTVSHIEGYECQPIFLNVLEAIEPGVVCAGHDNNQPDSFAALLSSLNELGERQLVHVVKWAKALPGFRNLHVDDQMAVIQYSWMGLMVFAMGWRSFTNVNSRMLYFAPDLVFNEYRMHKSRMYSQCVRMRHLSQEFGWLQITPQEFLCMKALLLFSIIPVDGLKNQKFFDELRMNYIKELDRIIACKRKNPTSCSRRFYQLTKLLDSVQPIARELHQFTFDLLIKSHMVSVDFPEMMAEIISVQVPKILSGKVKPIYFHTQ

Assay [16] has the same target. In words: qHTS assay to identify small molecule antagonists of the androgen receptor (AR) signaling pathway (AID 743035; active = well fitted inhibition curve with a large enough effect in the signal ratio in the repeat runs, not every such curve was filed as active; the % refers to the signal ratio; note: potency is the fitted concentration of half-maximal effect). The procedure, abridged: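 HEK293 cells stably carrying UAS-beta-lactamase reporter, 2,000/well, given compounds plus R1881 agonist and incubated 16 h at 37C. LiveBLAzer B/G FRET substrate then added for 2 h at room temperature before fluorescence reading.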

The target is the same in assay [17]. Description: qHTS assay to identify small molecule agonists of the androgen receptor (AR) signaling pathway using the MDA cell line (AID 743040; note: nearly all actives have a fitted effect of over 20% in size). In short, it runs like this:
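MDA-kb2 breast carcinoma cells carrying MMTV-luciferase (responsive to AR and GR), plated 5 h then treated 16 h with compounds at 37C, 0% CO2. Read-out was ONE-Glo luminescence after 30 min at room temperature.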

For assay [18] the target is unchanged. Description: qHTS assay to identify small molecule agonists of the androgen receptor (AR) signaling pathway (AID 743036; active = well fitted activation curve with a large enough effect in the signal ratio in the repeat runs, with a control signal flat, not every such curve was filed as active; the % refers to the signal ratio). The procedure, abridged:
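Reporter line: GeneBLAzer AR-UAS-bla-GripTite (HEK293). Steps: plate cells, 4 h rest, add compounds, 16 h at 37C, add LiveBLAzer B/G substrate, 2 h at RT, read fluorescence.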

On to `CN(C)CCOc1ccc(/C(=C(/CCCl)c2ccccc2)c2ccccc2)cc1`, for which the compound was called inactive in assay [1], in assay [3], in [4] and in assay [5]. Moreover, the Potency result in assay [2], in [6], in [7], in assay [8], in assay [9] and in assay [14] was “inactive” throughout. For the same compound, the Potency in [10] is 11.9 µM (active) and 5.1 µM (active); in [11] it was 2.66 µM (active) and 1.44 µM (active); in [12], 9.44 µM (active) and 2.03 µM (active); in assay [13], 16.3 µM (active); in [15], “inactive and 57.2 µM (active)”.
In the case of `COc1cc([C@@H]2c3cc4c(cc3[C@@H](O[C@@H]3O[C@@H]5CO[C@@H](C)O[C@H]5[C@H](O)[C@H]3O)[C@H]3COC(=O)[C@H]23)OCO4)cc(OC)c1O`, the compound was classed as inactive in assay [1], in assay [3], in [4] and in assay [5]. Also, the Potency entry in [2], in [6], in [7], in [8], in assay [9] and in assay [14] was “inactive” throughout. Besides, the Potency in assay [10] is 531 nM (active) and 340 nM (active); in [12], 53.1 nM (active) and 15.2 nM (active).
For the compound `O=C1CCC/C=C\CCCCCCCCCC1`, the compound was classed as inactive in assay [1], in assay [3], in assay [4] and in [5]. Besides, the Potency entry in assay [2], in [6], in [7], in assay [8], in [9] and in assay [10] was “inactive” in each case. Moreover, the Potency result in assay [14] was “inactive”.
Turning to `NCC[C@H](O)C(=O)N[C@@H]1C[C@H](N)[C@@H](O[C@H]2O[C@H](CN)CC[C@H]2N)[C@H](O)[C@H]1O[C@H]1O[C@H](CO)[C@@H](O)[C@H](N)[C@H]1O`, the result in [1], in assay [3], in assay [4] and in [5] was inactive. Also, the Potency result in [2], in assay [6], in assay [7], in assay [8], in [9] and in assay [10] was “inactive” in each case. Moreover, the Potency result in assay [11], in [12], in assay [13] and in [14] was “inactive” throughout.
On to `CCCCCCCCCCCCCCCCCCNC(=O)OC1CCN(C(=O)OC[C@H](COC(=O)N(Cc2cccc[n+]2CC)C(=O)c2ccccc2OC)OC)CC1`, for which the result in [1], in assay [3], in assay [4] and in assay [5] was inactive. The Potency result in [2], in assay [6], in assay [7], in assay [8] and in assay [17] was “inactive” each time. In addition, the Potency was 16.9 µM (active) in [9]; 5.31 µM (active) in assay [10]; 6.68 µM (active) in assay [11]; 5.96 µM (active) in assay [12]; 10.7 µM (active) in [16]; 23.7 µM (active) in assay [14]. Also, in assay [15], the Potency is 13.3 µM (active).
On to `CC(=O)N[C@@H](C=O)[C@H](O)[C@H](O)[C@@H](O)CO`, for which the result in assay [1], in assay [3], in assay [4] and in assay [5] was inactive. The Potency result in [2], in assay [6], in assay [7], in assay [8], in assay [9] and in [10] was “inactive” in each case. The Potency result in assay [11], in assay [12], in assay [13] and in assay [14] was “inactive” each time.
For `CN(C)CCc1c[nH]c2ccc(Cn3cncn3)cc12`, the outcome in assay [1], in [3], in assay [4] and in [5] was inactive. Further, the Potency result in [2], in assay [6], in [7], in [8], in assay [9] and in [10] was “inactive” throughout. Moreover, the Potency entry in assay [11], in assay [13], in assay [16], in assay [18], in assay [17] and in assay [14] was “inactive” throughout. Besides, in assay [15], the Potency entry was “inactive”.
